We go through seven compounds from PubChem BioAssay (NCATS).

The target in experiment [1] is Glucocorticoid receptor (Homo sapiens) (UniProt P04150). Briefly: qHTS assay for small molecule agonists of glucocorticoid receptor signaling (AID 588532; active = well fitted curve in the direction sought with a large enough effect in the signal ratio, with a control signal flat; the % refers to the signal ratio;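 also: 100% = dexamethasone at 0.1 µM and 0% = DMSO only wells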). The note with it: HeLa MMTV-bla, beta-lactamase ratio, agonist, 18 h; stronger effect = higher value; percent of dexamethasone control, DMSO zero. In outline:
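Cells were plated and rested 3-5 h at 37 C, compounds were added in titration and incubated 18 h, then CCF4 substrate was loaded for 2 h at RT before reading blue/green fluorescence. EC50 came from Hill-equation fitting.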

Experiment [2] has the same target. Description: qHTS assay for small molecule antagonists of glucocorticoid receptor signaling (AID 588533; active = well fitted inhibition curve with a large enough effect in the signal ratio, with a control signal flat, not every such curve was filed as active; the % refers to the signal ratio;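 also: cells stimulated with 2 nM dexamethasone as agonist; % is scaled to controls: 0 for no effect and ±100 for the full control effect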). The note with it: HeLa MMTV-bla, GRE beta-lactamase ratio, antagonist mode, 18 h; series mostly up to 76.8 µM. Summed up: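 Antagonist-mode qHTS: compound titrations added to GRE-bla HeLa cells, then dexamethasone 2 nM final; 18 h, 37 C. CCF4 FRET fluorescence normalized to dexamethasone and DMSO; IC50 from Hill fit.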

Experiment [3] can be described thus: qHTS assay for small molecule antagonists of peroxisome proliferator-activated receptor delta signaling (AID 588535).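 Also: cells co-treated with a PPAR-delta agonist as stimulator during compound exposure.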 The note with it: HEK293T PPARd-UAS-bla, beta-lactamase FRET ratio, 18 h; 460 nm channel. In outline:
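Cells were seeded at 4000 per well in assay medium containing 2% charcoal/dextran FBS and held 5 hrs at 37 C. Compounds were then added for 18 hrs. CCF4 substrate was applied for 2 hrs at room temperature before fluorescence reading.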

Experiment [4] deals with Peroxisome proliferator-activated receptor gamma (Homo sapiens) (UniProt P37231). Description: qHTS assay for small molecule agonists of peroxisome proliferator-activated receptor gamma signaling (AID 588536; active = well fitted curve in the direction sought with a large enough effect in the signal ratio, with a control signal flat, not every such curve was filed as active; the % refers to the signal ratio). The conditions noted are these: HEK293 PPARg-UAS-bla, beta-lactamase ratio, 16 h, percent of rosiglitazone response, DMSO as zero; series mostly up to 76.7 µM. In outline: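 HEK293 UAS-bla reporter line, 1% charcoal/dextran FBS; titration, 16 h, 37 C; CCF4 loading 2 h RT; fluorescence 460/530 nm. Normalized to rosiglitazone 2 uM = 100%, DMSO = 0%.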

For experiment [5] the target is unchanged. Briefly: qHTS assay for small molecule antagonists of peroxisome proliferator-activated receptor gamma signaling (AID 588537; active = well fitted inhibition curve with a large enough effect in the signal ratio, with a control signal flat, not every such curve was filed as active; the % refers to the signal ratio;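 also: reporter cells co-stimulated with 50 nM rosiglitazone agonist during compound treatment; % of control where 0% means no effect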). The note with it: HEK293 PPARg-UAS-bla, beta-lactamase ratio, antagonist mode; series mostly up to 76.8 µM. In outline:
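Step one: plate 3000 HEK293 UAS-bla cells per well in medium with 1% stripped serum and hold 6-6.5 h at 37 C. Step two: add compound and 50 nM agonist for 16 h. Step three: CCF4 loading, fluorescence read.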

In experiment [6] the target is Vitamin D3 receptor (Homo sapiens) (UniProt P11473). Description: qHTS assay for small molecule agonists of vitamin D receptor signaling (AID 588543; calls by dose curve;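 also: 0% = DMSO basal and 100% = reference agonist control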). The note with it: HEK293T VDR-UAS-bla, beta-lactamase ratio, 16 h; series mostly up to 76.8 µM. Summed up: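 Agonist-mode beta-lactamase reporter: HEK293T VDR-UAS-bla cells in charcoal-stripped 2% FBS, compound series 16 h 37 C, CCF4 2 h RT. EC50 from Hill fit, scaled against DMSO and 50 nM calcitriol control.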

Experiment [7] can be described thus: qHTS assay for small molecule agonists of retinoid X receptor alpha signaling (AID 588544). The conditions noted are these: HEK293T RXRa-UAS-bla, beta-lactamase reporter, 18 h; 530 nm emission.
Experiment [8] concerns the target Thyroid hormone receptor beta (Homo sapiens) (UniProt P10828). Description: qHTS assay for small molecule agonists of thyroid hormone receptor beta signaling (AID 588545; calls by dose curve;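 also: 0% = DMSO only and 100% = 10 nM T3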). The conditions noted are these: TR-UAS-bla GripTite HEK 293, beta-lactamase ratio, agonist mode, 18 h; series mostly up to 76.7 µM. In outline: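 Stimulation of a TR-driven beta-lactamase reporter was quantified in GripTite HEK 293 cells. Compound series ran for 18 hrs; curves were normalized to T3 and DMSO controls and fitted to yield EC50.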

Experiment [9] can be described thus: qHTS assay for small molecule antagonists of retinoid X receptor alpha signaling (AID 588546; active = well fitted inhibition curve with a large enough effect in the signal ratio, with a control signal flat, not every such curve was filed as active; the % refers to the signal ratio;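 also: cells stimulated with 9-cis-retinoic acid as agonist; % is scaled to controls: 0 for no effect and ±100 for the full control effect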). The conditions noted are these: HEK293T RXRa-UAS-bla, beta-lactamase ratio, antagonist mode; measured here: W530 green channel, cytotoxicity proxy. In outline: (§1)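 Beta-lactamase reporter inhibition, read as CCF4 fluorescence ratio (ex 405, em 460/530 nm) after 2 h at RT. HEK293T UAS-bla cells, 2500/well, were stimulated with 9-cis-RA at 500 or 100 nM final alongside test compound for 18 h at 37 C.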

In experiment [10] the target is Retinoic acid receptor RXR-alpha (Homo sapiens) (UniProt P19793). The experiment is described as above. The note with it: HEK293T RXRa-UAS-bla, beta-lactamase ratio, antagonist mode. In outline: as §1
Experiment [11] can be described thus: qHTS assay for small molecule activators of the nuclear factor-kappa B (NF-kB) signaling pathway (AID 651749; active = well fitted activation curve with a large enough effect in the signal ratio; the % refers to the signal ratio; also: % of control where 0% means no effect). The note with it: NF-kB-bla ME-180 cells, beta-lactamase FRET ratio, 16 h; activation: stronger effect = higher value. Summed up:
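Incubation lasted 16 hr at 37C in 5% CO2 after 23 nL compound addition to ME-180 NF-kB-bla cells. Activation appears as beta-lactamase-mediated FRET loss.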

A short description of experiment [12]: qHTS assay for environmental chemicals that activate the Aryl hydrocarbon Receptor (AhR) signaling pathway (AID 651777). Also: % of control where 0% means no effect; nearly all actives have a fitted effect of over 15% in size. The note with it: 1A2-DRE human hepatoma cells, luciferase, 24 h; activation: stronger effect = higher value. Summed up:
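Following a 24 hr incubation with test chemicals at 37 C and 5% CO2, 1A2-DRE human hepatoma cells received One-Glo reagent; after 30 min at room temperature, luciferase output reflected CYP1A2 induction via AhR.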

Experiment [13] has as its target Peroxisome proliferator-activated receptor alpha (Homo sapiens) (UniProt Q07869). Briefly: qHTS assay for small molecule agonists of the peroxisome proliferator-activated receptor alpha (PPARalpha) signaling pathway (AID 651778). Also: potency is read from the fitted curve at half-maximal effect. As to max response: % of control where 0% means no effect. The note with it: PathHunter PPARalpha complementation, chemiluminescence, 6 h; max response: stronger effect = higher value. In outline: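 Enzyme-fragment complementation assay in which ligand-bound PPARalpha translocates and forms an active enzyme that generates chemiluminescence. Cells were plated overnight, exposed to compound for 6 hr at 37 C, and then given detection reagent for 60 min at room temperature.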

Experiment [14] can be described thus: qHTS assay for small molecule agonists of the antioxidant response element (ARE) signaling pathway measured by Nrf2-dependant transcriptional activity (AID 720636; active = well fitted curve in the direction sought with a large enough effect in the repeat runs; an effect the other way counts as inactive or inconclusive; also: % of control where 0% means no effect). The note with it: ARE-luc HepG2, Nrf2 luciferase reporter, 16 h; series mostly up to 92.4 µM. Summed up: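 ONE-Glo luminescence, read 30 min after reagent addition at room temperature, reflected ARE reporter activity in HepG2 cells that had been incubated with compound for 16 hr at 37 C in 1% dialyzed FBS.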

Experiment [15] in a line: qHTS assay for small molecule agonists of the antioxidant response element (ARE) signaling pathway measured by Nrf2-dependant transcriptional activity - cell viability counter screen (AID 720653; active = well fitted curve in the direction sought with a large enough effect in the repeat runs; an effect the other way counts as inactive or inconclusive; also: % is scaled to controls: 0 for no effect and ±100 for the full control effect). The note with it: ARE-bla HepG2 viability, CellTiter-Glo ATP luminescence, 16 h; max response: stronger effect = lower value. Summed up: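 ARE-bla HepG2 cells treated with compounds for 16 h at 37C; this counter screen measures viability as intracellular ATP by CellTiter-Glo luminescence after 30 min at room temperature.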

A short description of experiment [16]: qHTS assay for cell viability of HEK293 cells (AID 743288). Also: % is scaled to controls: 0 for no effect and ±100 for the full control effect; nearly all actives have a fitted effect of over 50% in size. The note with it: ATP luminescence (CellTiter-Glo), 18 h; max response: stronger effect = lower value. In outline:
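Total intracellular ATP, measured with a luciferase-coupled reagent, indicates the number of viable HEK293 cells. Exposure to test chemicals lasts 18 h at 37 C in 1,536-well format at 2,000 cells/well.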

Experiment [17] is described as follows: qHTS assay for cell viability of the p53RE-bla HCT-116 cell line (AID 743292). Also: % is scaled to controls: 0 for no effect and ±100 for the full control effect; nearly all actives have a fitted effect of over 55% in size. The conditions noted are these: p53RE-bla HCT-116 viability, ATP luminescence, 16 h; series mostly up to 95 µM. Summed up:
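After plating at 4,000 cells per well and a 5 h rest at 37 C, HCT-116 cells carrying p53RE-bla received test chemicals in DMSO. Sixteen hours later at 37 C, CellTiter-Glo was added and luminescence recorded following 30 min at room temperature.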

For experiment [18], the target named is Nuclear receptor subfamily 1 group I member 2 (Rattus norvegicus) (UniProt Q9R1A7). Description: qHTS assay for small molecule activators of the rat pregnane X receptor (rPXR) signaling pathway (AID 651751; call rule not given here; also: 0% is about no effect). The conditions noted are these: rPXR reporter cells, luciferase (One-Glo), 24 h.
Experiment [19] is described as follows: qHTS assay for small molecule activators of the human pregnane X receptor (PXR) signaling pathway (AID 720659; call rule not given here; also: 0% is about no effect). The conditions noted are these: DPX-2 HepG2 CYP3A4-luciferase, 24 h; series mostly up to 92.3 µM.
Experiment [20] in a line: qHTS assay for small molecule activators of the p53 signaling pathway (AID 651743; active = well fitted activation curve with a large enough effect in the signal ratio, not every such curve was filed as active; the % refers to the signal ratio; also: % of control where 0% means no effect). The note with it: HCT-116 p53RE-bla, beta-lactamase FRET ratio, 16 h; activation: stronger effect = higher value. In outline:
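HCT-116 p53RE-bla, 4,000 cells/well; 5 h settle; cpd/DMSO 16 h, 37 C; LiveBLAzer B/G 2 h RT; fluorescence intensity.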

Results filed as inconclusive are left out. Calls of active or inactive are those of the source. Unless noted, calls follow the shape of the dose curve; as a rule, active = well fitted curve in the direction sought with a large enough effect; inconclusive = small, poorly fitted or top-dose-only effect, or another doubt; inactive = no such curve, though single readings can be large; an effect the other way counts as inactive or inconclusive.

Chain of Glucocorticoid receptor (Homo sapiens) (P04150 whole entry, looked up): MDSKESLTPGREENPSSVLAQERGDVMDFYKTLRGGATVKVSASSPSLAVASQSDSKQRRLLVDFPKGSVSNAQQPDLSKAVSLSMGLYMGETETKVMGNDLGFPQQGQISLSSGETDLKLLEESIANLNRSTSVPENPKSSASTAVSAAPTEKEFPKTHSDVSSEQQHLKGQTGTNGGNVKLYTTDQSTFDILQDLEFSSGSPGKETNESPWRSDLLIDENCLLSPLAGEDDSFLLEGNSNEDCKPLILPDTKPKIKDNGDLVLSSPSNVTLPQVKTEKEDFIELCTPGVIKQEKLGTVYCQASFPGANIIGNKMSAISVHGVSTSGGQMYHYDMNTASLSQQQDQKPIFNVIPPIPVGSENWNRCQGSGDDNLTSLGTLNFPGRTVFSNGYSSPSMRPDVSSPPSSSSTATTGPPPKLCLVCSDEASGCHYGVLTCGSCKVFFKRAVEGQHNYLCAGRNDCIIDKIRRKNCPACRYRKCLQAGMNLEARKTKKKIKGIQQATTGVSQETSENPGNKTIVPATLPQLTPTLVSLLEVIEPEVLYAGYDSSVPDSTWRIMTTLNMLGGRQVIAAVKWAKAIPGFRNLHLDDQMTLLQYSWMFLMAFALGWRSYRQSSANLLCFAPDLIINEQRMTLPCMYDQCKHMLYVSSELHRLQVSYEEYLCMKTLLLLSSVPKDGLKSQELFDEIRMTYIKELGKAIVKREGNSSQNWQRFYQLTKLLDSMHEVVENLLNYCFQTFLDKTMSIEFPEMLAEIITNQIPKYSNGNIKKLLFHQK
Chain of Peroxisome proliferator-activated receptor gamma (Homo sapiens) (P37231 whole entry, looked up): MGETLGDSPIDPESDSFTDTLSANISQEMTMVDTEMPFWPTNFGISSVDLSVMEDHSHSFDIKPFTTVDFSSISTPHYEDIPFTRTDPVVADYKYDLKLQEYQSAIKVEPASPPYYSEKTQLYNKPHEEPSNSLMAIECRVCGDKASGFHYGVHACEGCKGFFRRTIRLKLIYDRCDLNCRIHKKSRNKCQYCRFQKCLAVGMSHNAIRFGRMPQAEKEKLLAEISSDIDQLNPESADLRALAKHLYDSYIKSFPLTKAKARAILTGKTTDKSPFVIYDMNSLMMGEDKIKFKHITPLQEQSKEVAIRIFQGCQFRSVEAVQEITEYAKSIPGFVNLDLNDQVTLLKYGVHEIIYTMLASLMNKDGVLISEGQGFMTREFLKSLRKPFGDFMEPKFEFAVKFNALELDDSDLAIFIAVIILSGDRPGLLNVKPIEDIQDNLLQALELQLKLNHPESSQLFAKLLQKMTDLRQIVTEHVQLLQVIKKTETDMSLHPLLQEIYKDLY
Chain of Peroxisome proliferator-activated receptor alpha (Homo sapiens) (Q07869 whole entry, looked up, the tested form may be a part): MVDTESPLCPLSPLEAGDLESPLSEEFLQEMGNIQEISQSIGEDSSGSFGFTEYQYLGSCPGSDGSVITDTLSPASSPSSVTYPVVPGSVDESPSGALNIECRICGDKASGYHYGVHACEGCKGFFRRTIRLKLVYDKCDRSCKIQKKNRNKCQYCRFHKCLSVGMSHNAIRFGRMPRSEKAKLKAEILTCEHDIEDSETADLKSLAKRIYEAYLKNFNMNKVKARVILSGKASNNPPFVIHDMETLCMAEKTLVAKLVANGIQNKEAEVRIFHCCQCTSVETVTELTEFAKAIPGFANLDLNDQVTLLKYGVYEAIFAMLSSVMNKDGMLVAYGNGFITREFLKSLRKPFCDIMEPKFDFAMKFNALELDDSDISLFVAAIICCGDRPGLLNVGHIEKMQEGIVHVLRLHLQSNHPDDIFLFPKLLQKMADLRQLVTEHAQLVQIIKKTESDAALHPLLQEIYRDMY
Chain of Thyroid hormone receptor beta (Homo sapiens) (P10828 whole entry, looked up): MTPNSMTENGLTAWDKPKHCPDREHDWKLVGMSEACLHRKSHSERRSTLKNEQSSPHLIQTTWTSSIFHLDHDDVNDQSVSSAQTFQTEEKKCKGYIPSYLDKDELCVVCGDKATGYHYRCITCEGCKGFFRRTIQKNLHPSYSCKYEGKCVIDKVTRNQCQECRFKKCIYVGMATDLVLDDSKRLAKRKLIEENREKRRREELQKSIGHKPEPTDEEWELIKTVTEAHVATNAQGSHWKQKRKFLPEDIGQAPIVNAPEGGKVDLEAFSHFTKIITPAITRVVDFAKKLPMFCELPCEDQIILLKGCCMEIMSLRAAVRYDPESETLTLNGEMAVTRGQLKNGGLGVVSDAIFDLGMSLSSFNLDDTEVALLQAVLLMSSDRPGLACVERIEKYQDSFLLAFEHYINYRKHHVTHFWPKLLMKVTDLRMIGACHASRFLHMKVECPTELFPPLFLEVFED
Chain of Nuclear receptor subfamily 1 group I member 2 (Rattus norvegicus) (Q9R1A7 whole entry, looked up): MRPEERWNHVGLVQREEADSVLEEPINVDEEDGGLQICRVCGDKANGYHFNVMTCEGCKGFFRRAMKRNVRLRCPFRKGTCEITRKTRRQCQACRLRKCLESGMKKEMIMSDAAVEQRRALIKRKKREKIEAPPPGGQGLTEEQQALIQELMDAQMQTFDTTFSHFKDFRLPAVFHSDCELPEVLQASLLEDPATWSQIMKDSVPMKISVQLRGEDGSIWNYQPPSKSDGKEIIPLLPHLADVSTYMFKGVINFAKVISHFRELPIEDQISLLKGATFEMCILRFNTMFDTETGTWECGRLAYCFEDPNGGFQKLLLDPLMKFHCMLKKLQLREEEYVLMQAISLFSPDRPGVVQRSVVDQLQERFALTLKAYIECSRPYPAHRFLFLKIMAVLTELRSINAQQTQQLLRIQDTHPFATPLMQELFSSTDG
Chain of Retinoic acid receptor RXR-alpha (Homo sapiens) (P19793 whole entry, looked up): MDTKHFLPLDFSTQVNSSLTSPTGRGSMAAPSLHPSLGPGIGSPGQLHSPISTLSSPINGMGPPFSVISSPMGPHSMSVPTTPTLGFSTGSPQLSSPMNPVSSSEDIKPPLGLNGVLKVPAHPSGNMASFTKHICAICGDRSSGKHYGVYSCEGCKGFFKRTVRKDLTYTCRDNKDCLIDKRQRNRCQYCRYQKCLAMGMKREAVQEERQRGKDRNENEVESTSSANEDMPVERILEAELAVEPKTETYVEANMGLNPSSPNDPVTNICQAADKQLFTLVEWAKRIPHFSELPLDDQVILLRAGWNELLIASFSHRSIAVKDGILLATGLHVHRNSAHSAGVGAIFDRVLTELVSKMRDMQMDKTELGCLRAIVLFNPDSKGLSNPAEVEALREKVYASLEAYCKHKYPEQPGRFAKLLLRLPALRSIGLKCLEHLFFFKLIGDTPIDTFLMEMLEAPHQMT
Chain of Vitamin D3 receptor (Homo sapiens) (P11473 whole entry, looked up): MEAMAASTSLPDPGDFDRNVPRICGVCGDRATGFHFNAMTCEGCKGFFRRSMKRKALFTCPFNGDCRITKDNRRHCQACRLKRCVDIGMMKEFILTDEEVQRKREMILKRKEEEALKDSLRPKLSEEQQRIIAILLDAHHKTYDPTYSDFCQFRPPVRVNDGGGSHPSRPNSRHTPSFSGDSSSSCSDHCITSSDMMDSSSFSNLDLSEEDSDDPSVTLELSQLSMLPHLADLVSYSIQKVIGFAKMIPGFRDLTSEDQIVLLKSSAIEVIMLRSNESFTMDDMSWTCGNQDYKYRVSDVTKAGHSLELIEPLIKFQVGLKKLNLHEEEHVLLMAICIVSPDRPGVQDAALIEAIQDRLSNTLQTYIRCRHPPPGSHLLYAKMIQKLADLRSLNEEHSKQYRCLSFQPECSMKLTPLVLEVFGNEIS

In the case of `CCCCCCCC/C=C\CCCCCCCC(=O)OC`, the activation is -1.79% (inactive) in [1], -2.39% (inactive) in experiment [11] and -0.866% (inactive) in experiment [12]. Besides, the Potency entry in experiment [2], in experiment [5], in experiment [8], in [14] and in [17] was “inactive” in each case. Further, the max response was -11.5% in [3]; -13.4% in experiment [7]; -9.12% in experiment [9]; -0.729% (inactive) in experiment [10]; 4.75% (inactive) in experiment [13]; -4.89% (inactive) in experiment [15]. Further, the max response in experiment [16] was -6.3% (inactive); in [18], 0.29% (inactive). The outcome in experiment [4], in experiment [6] and in experiment [19] was inactive.
Turning to `CC(C)CCCCOC(=O)c1ccccc1C(=O)OCCCCC(C)C`, the activation is -8.95% (inactive) in experiment [1], -3.26% (inactive) in experiment [20], -2.54% (inactive) in [11] and 0.811% (inactive) in experiment [12]. Besides, the Potency result in experiment [2], in experiment [5], in experiment [8], in experiment [14] and in [17] was “inactive” throughout. Moreover, the max response was -26.8% in experiment [3]; 6.42% in [7]; -6.23% in [9]; -8.08% (inactive) in experiment [10]; -11% (inactive) in experiment [15]; -17.5% (inactive) in [16]. Also, the max response in experiment [18] was 13.4% (inactive). The outcome in [4] was inactive.
For `C=CCCCCCCCCCC`, the activation in experiment [1] is -14.2% (inactive); in [20] it was -0.565% (inactive); in experiment [12] it was -1.31% (inactive). Besides, the Potency result in [2], in experiment [8], in experiment [14] and in experiment [17] was “inactive” throughout. Further, the max response in [3] is -16.2%; in [7], -13.8%; in experiment [9] it was -3.33%; in experiment [10], 2.09% (inactive); in experiment [15], -1.98% (inactive); in experiment [16], -2.08% (inactive). In experiment [18], the max response is -5.04% (inactive). The result in experiment [4] and in experiment [19] was inactive.
For `CC(COc1ccc(C(C)(C)C)cc1)OS(=O)OCCCl` (centres undefined), the max response in [3] is 82.6%; in experiment [13], -2.96% (inactive); in [15], -25.1% (inactive); in [16], -26.1% (inactive); in experiment [18] it was -11.7% (inactive). In experiment [6], the outcome was inactive. The Potency entry in experiment [8] and in experiment [17] was “inactive” each time. Also, the activation in experiment [12] was 12.5% (inactive).
Turning to `CC(C)CCCCCCCCCCCCCCC(=O)O`, the activation in experiment [1] was -9.44% (inactive); in [20], 1.15% (inactive); in experiment [11], -0.531% (inactive); in [12], -2.9% (inactive). Moreover, the Potency entry in experiment [2], in experiment [8], in experiment [14] and in [17] was “inactive” throughout. In addition, the max response is 7.35% in experiment [3]; -6.99% in [7]; -12.3% in experiment [9]; -25.1% (inactive) in [10]; 4.34% (inactive) in [15]; -0.822% (inactive) in experiment [16]. Further, the max response in experiment [18] is 1.88% (inactive). In addition, the outcome in experiment [4] and in experiment [19] was inactive. The Potency in [13] is 39.8 µM (active).
Take `COc1cc(Cl)c(OC)cc1N`: the activation in experiment [1] is -0.0557% (inactive). Also, the Potency entry in [2], in experiment [5], in experiment [14] and in experiment [17] was “inactive” in each case. The max response in [3] is -0.344%; in experiment [7] it was -3.24%; in experiment [9], 1.78%; in [10], -0.61% (inactive); in experiment [13], -0.316% (inactive); in [15], 1.98% (inactive). Also, the max response in [18] was 6.4% (inactive). Besides, the outcome in [4] and in [6] was inactive.
Consider `CCCC/C=C\CCCCCCCCCC=O`, for which the max response in [3] is -21.9%; in experiment [9], -13.9%; in experiment [10], 6.53% (inactive); in [13], 7.85% (inactive); in [15], -12.8% (inactive); in [16], 3.95% (inactive). The max response in experiment [18] was 4.56% (inactive). Also, the outcome in experiment [4], in experiment [6] and in experiment [19] was inactive. The Potency entry in experiment [8], in experiment [14] and in experiment [17] was “inactive” each time. Moreover, the activation in experiment [20] is 0.222% (inactive); in experiment [11], -0.297% (inactive); in experiment [12], 1.27% (inactive).
